Only some compounds are listed: those with a hit (about 3.7% of all), similar ones and a draw of the others.
miR-21 reporter – qHTS Assay for Modulators of miRNAs and/orActivators of miR-21; HeLa miR-21 FLuc reporter, luciferase, 48 h; Potency, µM (top dose mostly 38.3 µM), inactives show at the top dose activity change, positive = activation, actives largely listed as activators; 340,000 tested, under 10 active; AID 2288, 2010;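 further: % of control where 0% means no effect; miR-21 action dims this reporter so a rising signal means less miR-21 action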
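Luminescence from a firefly luciferase reporter carrying a miR-21 binding site downstream, stably expressed under a CMV promoter in HeLa cells that make miR-21 endogenously, reports miRNA modulation after 48 h compound exposure up to approximately 40uM final.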
A549 viability – Nrf2 qHTS screen for inhibitors: counterscreen for cytotoxicity | A549 ARE-Fluc cells, CellTiter-Fluor viability, 18-24 h | Potency, µM (highest dose often 46 µM), inactives show at the highest dose activity change, negative = cytotoxicity, usual class: inhibitors | hit rate 0.16% among 390,000; further: potency means the concentration at half of the fitted maximal effect; on the % scale 0 is the no-effect control and ±100 the full control effect
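A549 ARE_Fluc cells in 5% FBS OPTI-MEM were exposed to compounds in concentration-response for 18-24 h at 37 deg C. Viability was read by CellTiter-Fluor fluorescence (Ex 405/Em 525) after 30 min, before the luciferase read.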
ClpP mod – qHTS Assay for Activators of ClpP. hit rate 1.9% among 340,000. Potency, µM (series often up to 57.5 µM), without a hit: top-dose activity change, negative = active. purified B. subtilis ClpP, FRET peptide cleavage, 20 min; active means well fitted falling curve with a large enough effect; inconclusive means small, poorly fitted or top-dose-only effect; inactive means no such curve, though single readings can be large or run the other way; further: potency means the concentration at half of the fitted maximal effect; the source files actives as falling curves though it sought activators and does not explain the sign; nearly all actives have a fitted effect of over 65% in size
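FRET quenching reversal measured ClpP activation: 10 microg/mL B. subtilis ClpP at pH 8 with the FRET-FV decapeptide, read at 430 nm after 320 nm excitation. The 20-min minus 0-min signal was scaled between DMSO/no-enzyme wells and ADEP (5.8 microM final).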
Nrf2 ARE act – qHTS of Nrf2 Activators; AREc32 ARE-luciferase reporter (MCF7-derived line), luminescence, 24 h; AID 624171, 2012; Potency, µM (doses to about 46.1 µM), inactives show at the highest dose activation, actives largely listed as activators; hit rate 0.31% among 410,000; further: potency means the concentration at half of the fitted maximal effect; % of control where 0% means no effect; nearly all actives have a fitted effect of over 65% in size
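ARE-driven firefly luciferase activity in AREc32 cells measured after a 24 hr compound exposure at 37 deg C, using Steady-Glo reagent and a 30 min room-temperature hold.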
Nrf2 inh – Nrf2 qHTS screen for inhibitors; A549 ARE-Fluc reporter, luciferase luminescence, 18-24 h; Potency, µM (top dose mostly 46 µM), for inactives: at the top dose activity change, negative = inhibition, most hits filed as inhibitors; hit rate 2.1% among 360,000; AID 504444, 2011; further: potency means the concentration at half of the fitted maximal effect; on the % scale 0 is the no-effect control and ±100 the full control effect; nearly all actives have a fitted effect of over 60% in size
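Concentration-response testing used A549 ARE_Fluc cells at 5000 cells/well. Following an 18-24 h compound incubation, viability was read by fluorescence (Ex 405/Em 525) and luciferase output by luminescence.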
p53 reactivation – qHTS assay for re-activators of p53 using a Luc reporter. AID 504706, 2011. hit rate 0.063% among 320,000. Potency, µM (highest dose often 92.2 µM), for the others: top-dose activity change, positive = activation, usual class: activators. H1299 p53-A138V BP100-luciferase reporter, luminescence, 24 h; further: potency means the concentration at half of the fitted maximal effect; % of control where 0% means no effect; nearly all actives have a fitted effect of over 45% in size
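H1299 (p53-null), stable ts p53-A138V + BP100-Luc; 1000 cells/well, Opti-MEM/10% FBS; cpd 4 pt, 1:5; 24 h, 37 deg C, 5% CO2; detection reagent 10 min RT; luminescence.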
An asterisk follows results filed as active. Unless noted, the call rests on the fitted dose curve; in most records, active means well fitted curve in the direction sought with a large enough effect; inconclusive means small, poorly fitted or top-dose-only effect, or another doubt; inactive means no such curve, though single readings can be large; an effect the other way counts as inactive or inconclusive.

`O=C(NCCc1ccccc1)c1ccc(NC(=O)C2CCC2)cc1` gave A549 viability 4%, ClpP mod 1%, Nrf2 ARE act 4% and Nrf2 inh 18%.
For CC1=C(C(=O)OCc2ccccc2)N2C(=O)[C@@H](NC(=O)OCc3ccccc3)[C@H]2SC1 the results were ClpP mod -5%.
`Cn1c(=O)n(C)c2cc(N3CCOCC3)c(NS(=O)(=O)c3cccc(C#N)c3)cc21` gave miR-21 reporter -9%, A549 viability 1%, ClpP mod -18%, Nrf2 ARE act 5% and Nrf2 inh 3%.
`CCc1ccc(-n2c(=O)c3c(C)c(C)sc3n(CC(=O)NCc3ccc(C)cc3)c2=O)cc1` gave miR-21 reporter -2%, A549 viability -5%, ClpP mod 2%, Nrf2 ARE act 0% and Nrf2 inh 14%.
Screening N#Cc1nc(COc2ccc(Cl)cc2)oc1N1CCN(Cc2ccccc2)CC1 returned miR-21 reporter 2%, A549 viability -1%, ClpP mod 28µM*, Nrf2 ARE act 0% and p53 reactivation 1%.
For CCOc1ccc2[nH]cc(C(=O)NCc3ccccc3)c(=O)c2c1 the results were miR-21 reporter 8%, A549 viability -12%, ClpP mod -28%, Nrf2 ARE act 0%, Nrf2 inh 13µM* and p53 reactivation inconclusive.
`CC(=O)N/C(=C/c1ccccc1)c1sc2ccccc2[n+]1CCCCI` gave ClpP mod 1%.
Cc1ccc(NC(=O)c2c([N+](=O)[O-])cnn2C)cc1C was read as miR-21 reporter -7%, A549 viability 0%, ClpP mod 0%, Nrf2 ARE act 0% and Nrf2 inh inconclusive.
For CC(C)(C)c1ccc(OCC(=O)O/N=C(\N)c2ccncc2)cc1 the results were A549 viability -3%, ClpP mod 16µM*, Nrf2 ARE act -1% and Nrf2 inh inconclusive.
Screening CN(C)S(=O)(=O)c1cccc(NC(=O)c2ccc3nccnc3c2)c1 returned miR-21 reporter 14%, A549 viability inconclusive, Nrf2 ARE act 3%, Nrf2 inh 5.8µM* and p53 reactivation 3%.
`CC(=O)c1cn(CC(=O)Nc2ccccc2F)c2ccccc12` gave miR-21 reporter 15%, A549 viability 1%, Nrf2 ARE act 0% and Nrf2 inh inconclusive.
`O=C(c1cccc(S(=O)(=O)N2CCN(c3ccccc3)CC2)c1)N1CCCC(C(F)(F)F)C1` (stereo not given) gave A549 viability -19%, ClpP mod 3%, Nrf2 ARE act -1%, Nrf2 inh 13µM* and p53 reactivation -2%.
CCOc1ccccc1C1NC(=O)NC(C)=C1C(=O)OC1CCCCC1 (stereo not given) was read as miR-21 reporter -3%, A549 viability -26%, ClpP mod -2%, Nrf2 ARE act 0%, Nrf2 inh 21µM* and p53 reactivation -9%.
For COc1ccc(Cl)cc1NC(=O)C1CCN(S(=O)(=O)c2ccc3c(c2)CC(C)N3C(C)=O)CC1 (stereo not given) the results were miR-21 reporter 21%, A549 viability 1%, ClpP mod -1%, Nrf2 ARE act -1% and Nrf2 inh inconclusive.
Screening Cc1nc(-c2coc3cc(OCC(=O)O)ccc3c2=O)cs1 returned miR-21 reporter 30%, A549 viability -9%, ClpP mod 35µM*, Nrf2 ARE act -3%, Nrf2 inh inconclusive and p53 reactivation -9%.

High-throughput results deposited in PubChem BioAssay by National Center for Advancing Translational Sciences (NCATS).
